In paper PMC5700166 one finds binding signal data, which are given here for 36 sequences.

The target in experiment [1] is T1, GST-Nv-NF-kB (Ser allele) (Nematostella vectensis, UniProt A7UNT2 2-411).
T1 sequence: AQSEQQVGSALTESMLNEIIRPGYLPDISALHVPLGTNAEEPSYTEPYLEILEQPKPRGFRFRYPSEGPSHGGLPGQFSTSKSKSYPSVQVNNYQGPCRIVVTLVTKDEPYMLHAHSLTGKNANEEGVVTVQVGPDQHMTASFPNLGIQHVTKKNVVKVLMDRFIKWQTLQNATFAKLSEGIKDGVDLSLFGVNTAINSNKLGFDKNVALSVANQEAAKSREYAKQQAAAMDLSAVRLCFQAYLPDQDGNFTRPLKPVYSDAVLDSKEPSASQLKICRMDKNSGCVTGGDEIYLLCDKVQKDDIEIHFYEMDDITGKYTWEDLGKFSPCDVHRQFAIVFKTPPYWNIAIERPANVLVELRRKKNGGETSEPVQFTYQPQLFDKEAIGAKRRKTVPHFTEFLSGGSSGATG
In words: protein-binding microarray (PBM); PBM: ~300 nM protein, 6 mM HEPES pH 7.8, 80 mM KCl, 0.5 mM EDTA, 0.5 mM EGTA, 6% glycerol, 35 ng/ul poly-dIdC, 1% milk, 1 h, room temperature; Ap Aiptasia and Nv Nematostella (sea anemones) / Co Capsaspora / Aq Amphimedon (sponge) / Dm Drosophila / Hu human; RHD is the Rel homology domain; high values mean tight binding. As to conditions: dsDNA, one strand shown.

The next experiment addresses GST-Hu-p50 (Homo sapiens, UniProt P19838 7-356). Described as above. As to conditions: dsDNA, one strand shown.

Sequence of GST-Hu-p50 (P19838 7-356): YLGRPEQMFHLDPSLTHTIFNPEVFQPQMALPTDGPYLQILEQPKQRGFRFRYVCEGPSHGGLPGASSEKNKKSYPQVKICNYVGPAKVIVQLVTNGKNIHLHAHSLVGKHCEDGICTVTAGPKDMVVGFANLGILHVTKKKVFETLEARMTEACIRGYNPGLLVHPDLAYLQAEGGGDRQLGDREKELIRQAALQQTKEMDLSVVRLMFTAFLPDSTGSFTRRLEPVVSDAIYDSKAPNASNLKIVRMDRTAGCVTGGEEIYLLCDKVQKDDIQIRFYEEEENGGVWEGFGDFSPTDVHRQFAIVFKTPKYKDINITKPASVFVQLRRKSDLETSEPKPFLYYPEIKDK

For the sequence “CCGATTAACATCACGGGTTTCCCTGATGTTAATCGGGTCTTGATTCGCTTGACGCTGCTG”, the binding signal was found to be 4.88 z-score in experiment [1] and 3.17 z-score with GST-Hu-p50.
“CCGATTAACATCAATTTTCCCAATGATGTTAATCGGGTCTTGATTCGCTTGACGCTGCTG”: the binding signal was determined as 4.62 z-score in experiment [1] and 3.18 z-score with GST-Hu-p50.
“CCGATTAACATCAGGTAATTCCATGATGTTAATCGGGTCTTGATTCGCTTGACGCTGCTG”: the binding signal in experiment [1] amounted to 3.72 z-score; in the experiment with GST-Hu-p50, 2.14 z-score.
In the case of “CCGATTAACATCAAAAACACCCCTGATGTTAATCGGGTCTTGATTCGCTTGACGCTGCTG”, the binding signal in experiment [1] was found to be 3.89 z-score; with GST-Hu-p50, 4.99 z-score.
Turning to “CCGATTAACATCACTAAAATCCCTGATGTTAATCGGGTCTTGATTCGCTTGACGCTGCTG”, the binding signal in experiment [1] came out at 3.42 z-score; in the experiment with GST-Hu-p50, 3.2 z-score.
With “CCGATTAACATCAGGGAATTCGATGATGTTAATCGGGTCTTGATTCGCTTGACGCTGCTG”, the binding signal in experiment [1] came to 4.38 z-score; with GST-Hu-p50 it was 2.58 z-score.
Take “CCGATTAACATCAGGGGGTAGGATGATGTTAATCGGGTCTTGATTCGCTTGACGCTGCTG”: the binding signal in experiment [1] worked out at 3.54 z-score; with GST-Hu-p50, 2.97 z-score.
In the same order, the values of “CCGATTAACATCAAAAATTTTCCTGATGTTAATCGGGTCTTGATTCGCTTGACGCTGCTG” are 1.32 z-score and 2.23 z-score.
The like results for “CCGATTAACATCATTGGGAAAAATGATGTTAATCGGGTCTTGATTCGCTTGACGCTGCTG” were, in that order, 3.58 z-score and 2.4 z-score.
The like results for “CCGATTAACATCAGAAGTTCCCATGATGTTAATCGGGTCTTGATTCGCTTGACGCTGCTG” were, in that order, 1.1 z-score and 1.09 z-score.
Regarding “CCGATTAACATCAGGGGTTCCACTGATGTTAATCGGGTCTTGATTCGCTTGACGCTGCTG”, the binding signal was 1.62 z-score in experiment [1] and 2.51 z-score in the experiment with GST-Hu-p50.
Take “CCGATTAACATCAGATTTCCCACTGATGTTAATCGGGTCTTGATTCGCTTGACGCTGCTG”: the figures for the binding signal (in experiment [1]; with GST-Hu-p50) were 3.83 z-score and 2.99 z-score, respectively.
The like results for “CCGATTAACATCACGGGATTTCCTGATGTTAATCGGGTCTTGATTCGCTTGACGCTGCTG” were, in that order, 3.47 z-score and 3.82 z-score.
In the same order, the values of “CCGATTAACATCAAGGGAGTACCTGATGTTAATCGGGTCTTGATTCGCTTGACGCTGCTG” are 4.41 z-score and 2.56 z-score.
In the same order, the values of “CCGATTAACATCAGGGATTACCATGATGTTAATCGGGTCTTGATTCGCTTGACGCTGCTG” are 2.16 z-score and 1.76 z-score.
For the sequence “CCGATTAACATCAAAGTGTCCCCTGATGTTAATCGGGTCTTGATTCGCTTGACGCTGCTG”, the binding signal in experiment [1] is 4.51 z-score; with GST-Hu-p50, 3.85 z-score.
On to “CCGATTAACATCACAATACCCCCTGATGTTAATCGGGTCTTGATTCGCTTGACGCTGCTG”, for which the binding signal was determined as 5.97 z-score in experiment [1] and 4.87 z-score with GST-Hu-p50.
Regarding “CCGATTAACATCAAAACAATCCCTGATGTTAATCGGGTCTTGATTCGCTTGACGCTGCTG”, the binding signal in experiment [1] was 1.53 z-score; in the experiment with GST-Hu-p50, 2.64 z-score.
The like results for “CCGATTAACATCACCCGGGAAAATGATGTTAATCGGGTCTTGATTCGCTTGACGCTGCTG” were, in that order, 4.34 z-score and 3.07 z-score.
“CCGATTAACATCACAACCCCCCCTGATGTTAATCGGGTCTTGATTCGCTTGACGCTGCTG”: the binding signal in experiment [1] was 4.57 z-score; in the experiment with GST-Hu-p50 it was 4.53 z-score.
In the same order, the values of “CCGATTAACATCAATTTACCCACTGATGTTAATCGGGTCTTGATTCGCTTGACGCTGCTG” are 2.27 z-score and 2.06 z-score.
In the case of “CCGATTAACATCACGGGACTTCCTGATGTTAATCGGGTCTTGATTCGCTTGACGCTGCTG”, the binding signal was 4.98 z-score in experiment [1] and 4.6 z-score with GST-Hu-p50.
As for “CCGATTAACATCAGGGGAACACATGATGTTAATCGGGTCTTGATTCGCTTGACGCTGCTG”, the binding signal in experiment [1] was determined as 5.55 z-score; with GST-Hu-p50, 3.37 z-score.
“CCGATTAACATCAGGGGATCTACTGATGTTAATCGGGTCTTGATTCGCTTGACGCTGCTG”: the binding signal in experiment [1] is 5.35 z-score; with GST-Hu-p50, 4.5 z-score.
In the same order, the values of “CCGATTAACATCAGAAATCCCACTGATGTTAATCGGGTCTTGATTCGCTTGACGCTGCTG” are 1.91 z-score and 2.66 z-score.
For the sequence “CCGATTAACATCAGGGGGATCACTGATGTTAATCGGGTCTTGATTCGCTTGACGCTGCTG”, the values for the binding signal (in experiment [1]; in the experiment with GST-Hu-p50) were 5.27 z-score and 5.04 z-score, respectively.
“CCGATTAACATCAGGGAAACTCATGATGTTAATCGGGTCTTGATTCGCTTGACGCTGCTG”: the figures for the binding signal (in experiment [1]; with GST-Hu-p50) were 4.62 z-score and 3.13 z-score, respectively.
In the same order, the values of “CCGATTAACATCAGGATAATCCCTGATGTTAATCGGGTCTTGATTCGCTTGACGCTGCTG” are 1.62 z-score and 2.15 z-score.
The like results for “CCGATTAACATCACGGTACGGGGTGATGTTAATCGGGTCTTGATTCGCTTGACGCTGCTG” were, in that order, 1.3 z-score and 1.71 z-score.
In the same order, the values of “CCGATTAACATCACCACTTTCCCTGATGTTAATCGGGTCTTGATTCGCTTGACGCTGCTG” are 5.06 z-score and 3.47 z-score.
“CCGATTAACATCAAAAAAATTTCTGATGTTAATCGGGTCTTGATTCGCTTGACGCTGCTG”: the binding signal in experiment [1] came to 1.35 z-score; in the experiment with GST-Hu-p50 it was 1.66 z-score.
In the same order, the values of “CCGATTAACATCAGGGGATCCACTGATGTTAATCGGGTCTTGATTCGCTTGACGCTGCTG” are 5.91 z-score and 4.97 z-score.
For the sequence “CCGATTAACATCAGGGGTTTCACTGATGTTAATCGGGTCTTGATTCGCTTGACGCTGCTG”, the figures for the binding signal (in experiment [1]; in the experiment with GST-Hu-p50) were 2.32 z-score and 4.22 z-score, respectively.
Turning to “CCGATTAACATCACGGAATACCCTGATGTTAATCGGGTCTTGATTCGCTTGACGCTGCTG”, the figures for the binding signal (in experiment [1]; with GST-Hu-p50) were 3.97 z-score and 3.41 z-score, respectively.
The like results for “CCGATTAACATCAGGGGTATAACTGATGTTAATCGGGTCTTGATTCGCTTGACGCTGCTG” were, in that order, 1.03 z-score and 1.68 z-score.
For “CCGATTAACATCAAATACTTCCCTGATGTTAATCGGGTCTTGATTCGCTTGACGCTGCTG”, the binding signal worked out at 3.4 z-score in experiment [1] and 1.98 z-score with GST-Hu-p50.
